ST2 inh: blocks human ST2 binding to IL-33. Q01638. AlphaLISA ST2-Fc/biotin-IL-33 interaction, 1 h. inhibition, % for hits at 17 µM. actives 2.3% (n = 78,000). AID 1259354; in the data active = inhibition above about 30%
Target sequence (Q01638 whole entry, looked up): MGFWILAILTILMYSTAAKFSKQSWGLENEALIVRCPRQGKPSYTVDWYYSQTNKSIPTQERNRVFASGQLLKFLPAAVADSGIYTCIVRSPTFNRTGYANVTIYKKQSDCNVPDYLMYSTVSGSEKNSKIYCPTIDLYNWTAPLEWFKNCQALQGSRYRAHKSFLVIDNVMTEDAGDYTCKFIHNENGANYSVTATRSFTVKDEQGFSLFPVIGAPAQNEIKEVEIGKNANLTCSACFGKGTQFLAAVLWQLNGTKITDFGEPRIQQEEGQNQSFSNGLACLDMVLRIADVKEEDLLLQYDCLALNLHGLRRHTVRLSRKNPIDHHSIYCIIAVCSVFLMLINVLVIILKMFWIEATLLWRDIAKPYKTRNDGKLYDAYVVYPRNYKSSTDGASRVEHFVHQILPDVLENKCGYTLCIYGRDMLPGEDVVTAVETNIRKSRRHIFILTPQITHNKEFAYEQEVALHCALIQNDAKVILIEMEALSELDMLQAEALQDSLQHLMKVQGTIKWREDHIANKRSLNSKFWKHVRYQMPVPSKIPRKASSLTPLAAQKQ
* hit, by the source's call; i = inactive; ! = a repeat was not active. The entries come from a sample that favours hits as a whole.

SMILES	ST2 inh
Cc1ccc(NC(=O)C2CC(=O)OC23CCCCC3)c([N+](=O)[O-])c1 (stereo not drawn)	i
Cn1c(=O)c2c(nc(NCCCO)n2Cc2cccc3ccccc23)n(C)c1=O	i
Cc1ccc(Cn2c(CCNC(=O)Nc3ccccc3Cl)nc3cccnc32)cc1	36.0%*
CCOC(=O)CNS(=O)(=O)c1cc(-c2nnc(Nc3ccccc3)c3ccccc23)ccc1C	i
O[C@@H]1C[C@@H](c2nc(-c3ccccc3)no2)N(Cc2cccnc2)C1	i
O=C(O)c1ccc(N2CCC(c3ccccc3)=N2)cc1	i
O=[N+]([O-])c1cccc(N=Cc2nc(-c3ccc(Br)cc3)oc2O)c1	i
CCOc1ccccc1NC(=O)N(Cc1ccncc1)C1CCN(C)CC1	i
O=C(CN1C(=O)/C(=C\c2cccc(Cl)c2)Sc2ccccc21)NCCN1CCCC1	i
CC(C)CN1CCNC(=O)C1CC(=O)N(C)Cc1cccc2cccnc12 (stereo not drawn)	79.0%*
COc1cccc(/C=C2/SC(=Nc3ccccc3)NC2=O)c1OC	i
COc1cccc(/C=C2/SC(=Nc3ccccc3)NC2=O)c1	i
C=CCc1ccccc1OCCOCCN1CCOCC1	i
O=C(NC1CC(=O)N(c2ccccc2)C1)c1ccc2c(c1)OCO2 (stereo not drawn)	i
COC(=O)C1=C(NC(=O)c2ccccc2F)CCS1	39.0%*
COc1ccc(-c2nc3s/c(=C\c4ccc(N(C)C)cc4)c(=O)n3n2)cc1	i
COc1cc(OC)c(/C=C2/C(=O)Nc3ccccc32)c(OC)c1	i
Cc1cc(C)cc(N(C(=O)Cc2ccccc2)C2C=CS(=O)(=O)C2)c1 (stereo not drawn)	i
CCOc1ccccc1CN1CCN(Cc2ccc3nsnc3c2)CC1CCO (stereo not drawn)	i
Cc1ccc([N+](=O)[O-])cc1N1C(=O)/C(=C\c2ccccc2)N=C1c1ccccc1	40.0%*
COc1cccc(-c2cc(C(=O)N3CCC4(CCCNC4)C3)[nH]n2)c1 (stereo not drawn)	i
O=C(Nc1ccc(Cl)cc1)c1cc2ccccc2oc1=O	i
O=C(O)C1CCN(c2nc(-c3ccc(Br)cc3)cs2)CC1	i
Cc1cc(NC(=O)C(C)(C)C)nc2c1c(=O)oc1ccccc12	i
Cc1cccn2c(=O)c3cc(C(=O)Nc4ccccc4F)sc3nc12	35.0%*
SMILES	ST2 inh
Cc1cccc(C2=N/C(=C\c3ccc(Br)cc3)C(=O)O2)c1	i
O=C(CN1CCC(c2ccccc2)C1)NC1CCC(n2cnnc2)CC1 (stereo not drawn)	i
COc1ccc(N2C(=O)CC(Sc3ccccc3C(=O)O)C2=O)cc1 (stereo not drawn)	i
c1cnc(-c2noc([C@@H]3Cc4nc[nH]c4CN3CC3CCCCC3)n2)cn1	i
O=C(CCS(=O)(=O)c1cccc2nonc12)NCc1ccccc1	i
COc1ccc(/C=C2/C(C)=C(C#N)c3nc(N)c(C#N)c(C)c32)c(OC)c1	43.0%*
O=C(NC[C@H]1O[C@@H](CO)[C@@H](O)[C@H]1N1CCN(c2ccccc2)CC1)c1ccc(C(F)(F)F)cc1	i
Brc1ccc(C2=CSC3=NCCN23)cc1	i
CCC(C)c1ccc(OCCCCN2CCN(C)CC2)cc1 (stereo not drawn)	39.0%*
Cc1cccn2c(=O)c3cc(C(=O)Nc4ccc(C#N)cc4)sc3nc12	i
CCOC(=O)c1sc2nc(C)nc(Nc3ccc(C)cc3)c2c1C	i
O=C(NCC1CCCO1)c1ccc2c(c1)N(Cc1ccccc1)C(=O)c1ccccc1S2 (stereo not drawn)	i
COc1cccc(N2CCN(C3CCC(C)C3)CC2)c1 (stereo not drawn)	31.0%*
Cc1[nH]n(-c2ccccc2)c(=O)c1C=Nc1cc([N+](=O)[O-])cc([N+](=O)[O-])c1	i
CC(=O)n1cc(/C=C2/N=C(c3ccccc3)OC2=O)c2ccccc21	61.0%*
Cc1ncc2c(c1CNC(=O)/C=C/c1cccs1)CCN(C(=O)c1ccc(-n3cccn3)cc1)C2	i
COC(=O)[C@]1(O)C[C@@H](O)[C@@H](O)[C@H](OC(=O)/C=C/c2ccc(O)c(O)c2)C1	i
Cc1ccc2c(c1)c1c3n2CCN(CCC#N)C3CCC1 (stereo not drawn)	i
S=C(Nc1ccc(Cl)cc1)N[C@H]1CO[C@H]2[C@@H]1OC[C@H]2OCc1ccccc1	i
COc1cccc(-n2c(O)c(C=Nc3ccc(Cl)cc3)c3ccccc3c2=O)c1	i
Cc1ccccc1Cn1c(NCc2ccccc2)nc2c1c(=O)n(C)c(=O)n2C	i
Cc1ccc2c(c1)c1c(n2CCC#N)CCN(C)C1	42.0%*
CCc1sc(C(=O)O)cc1-c1cccc(C(C)N2CCCC2)c1 (stereo not drawn)	i
O=C(CN1CCN(Cc2ccccc2F)S1(=O)=O)Nc1ccccc1	i
O=C1NCC(=O)N2CCN(C(=O)CCc3cccnc3)CC12 (stereo not drawn)	i
SMILES	ST2 inh
COc1ccc(C(=O)Nc2sc3c(c2C(N)=O)CCC(C)C3)c(OC)c1 (stereo not drawn)	i
Cn1cc(Cn2cnc(-c3ccccc3)c2-c2nc3ccccc3n2C)cn1	i
CC(Oc1ccccc1)C(=O)N1CCN(c2ccc([N+](=O)[O-])cc2)CC1 (stereo not drawn)	48.0%*
CC1=C(C#N)C(c2cccc(Cl)c2Cl)C2=C(CC(C)(C)CC2=O)N1 (stereo not drawn)	i
CC1=C(C(=O)Nc2ccccc2)C(c2ccc(OCc3ccc(C)cc3)cc2)n2ncnc2N1 (stereo not drawn)	i
O=C(CN1Cc2ccccc2OC(c2ccsc2)C1)N1CCCC1c1nc2ccc(F)cc2[nH]1 (stereo not drawn)	i
CC1=CC(=NS(=O)(=O)c2ccc([N+](=O)[O-])cc2)C=C(C)C1=O	i
O=C(Nc1ccc(Nc2ccccc2)cc1)c1ccc(Cl)cc1[N+](=O)[O-]	43.0%*
O=S(=O)(c1cccc(C(F)(F)F)c1)N1CCSC1c1ccc(Cl)cc1 (stereo not drawn)	i
CCn1ncnc1C(C)NC(=O)c1cc(-n2cccn2)ccc1Cl (stereo not drawn)	i
Cc1ccc(CCNC(=O)CN2C(=O)/C(=C/c3ccccc3F)Sc3ccccc32)cc1	i
CCN(CC)c1ccc2cc(C(=O)Nc3ccccc3Cl)c(=N)oc2c1	i
COc1ccc(C(=O)N2CCN=C2SC)c(OC)c1	i
COc1ccc(C=Nc2cc(Cl)c(N)c(Cl)c2)cc1	85.0%*
CCCCOc1ccc(/C=C2\N=C(c3cccc([N+](=O)[O-])c3)OC2=O)cc1	i
COc1cccc(N2C(=O)CC(Nc3ccc(N4CCOCC4)cc3)C2=O)c1 (stereo not drawn)	47.0%*
Cc1[nH]cnc1-c1nccn1CCC(c1ccccc1)c1ccco1 (stereo not drawn)	i
CCn1cnc2cc(NCc3ccc(N(C)C)cc3)ccc21	52.0%*!
Cc1cccc(N2CCN(C(=O)c3ccc4c(c3)NC(=O)CS4)CC2C)c1 (stereo not drawn)	i
COc1cc([N+](=O)[O-])ccc1NC(=O)COc1ccc(Br)cc1C	i
CCCCc1nc(SCC(=O)Nc2ccc(Br)cn2)n[nH]1	i
COc1ccc(Nc2nnc(-c3ccc(C)c(S(=O)(=O)N(C)C)c3)c3ccccc23)cc1	i
CCOc1cc(/C=C2\C(=O)Nc3ccc(Br)cc32)cc(Cl)c1O	33.0%*
Cc1cc(CN(C)C(=O)CC23CC4CC(CC(C4)C2)C3)ccn1	i
COc1ccccc1N1CCN(C(=O)Cc2cn(C)c3ccccc23)CC1	i
CC(=O)c1ccc(NC(=O)c2cccc(Cl)c2)cc1	i

Bioassay records (PubChem)
